Source: PubChem
SARS PLP yeast = SARS-CoV PLP inhibition in yeast; 0.19% of 330,000 active; Potency, µM (top dose mostly 32.9 µM), actives largely listed as activators; S. cerevisiae expressing SARS-CoV PLpro, growth rescue; note: nearly all actives have a fitted effect of over 55% in size
Shiga inhibitor = blocks Shiga toxin action in Vero cells. AID 2315. inhibition, % at 38.7 µM. 9.2% of 290,000 active. Vero cells, Shiga toxin protein synthesis inhibition reporter; in the data active = inhibition mostly above about 28%, no sharp cut-off; inactive = mostly below about 43%
Cycloheximide cs = affects cycloheximide protein synthesis inhibition readout, counter-screen; cell reporter, cycloheximide protein synthesis inhibition counterscreen; max response, %; 12% of 300,000 active; AID 2314; in the data active = max response mostly above about 13%, no sharp cut-off; inactive = mostly below about 14%; note: read at 38.3 µM for the half of the compounds with a filed dose
NS1 function inh = inhibitors of influenza NS1 protein function | Potency, µM (series often up to 46.1 µM) | AID 2326 | 0.4% of 270,000 active; note: actives are rising curves; nearly all actives have a fitted effect of over 50% in size
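S. cerevisiae expressing influenza A NS1, grown in glucose, washed, then diluted 1:100 into pH 6.0 -URA galactose medium with 23 nl compound. Growth recovery read as OD600; NS1-free strain serves as control.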
Hits are given with their value. Most compounds without a hit are left out; they make up all but 12% or so of the library. Unless noted, calls come from the whole dose curve.

`COc1ccc2[nH]c3c(NCCC4=CCCCC4)ncnc3c2c1` gave SARS PLP yeast inactive, Shiga inhibitor 125 and Cycloheximide cs 33.
Screening CCN(Cc1ccncc1)C(=O)c1ccc(C)o1 returned SARS PLP yeast inactive, Shiga inhibitor inactive, Cycloheximide cs inactive and NS1 function inh inactive.
For O=C(Nc1ccccc1O)c1csc2c1CCCC2 the results were SARS PLP yeast inactive, Shiga inhibitor 98, Cycloheximide cs 35 and NS1 function inh inactive.
For O=C(O)c1cnc(-c2ccccc2)nc1Oc1ccccc1 the results were SARS PLP yeast inactive, Shiga inhibitor inactive and Cycloheximide cs inactive.
Screening O=C(Nc1cccc(NC(=O)c2ccccc2Cl)c1)c1ccc(F)cc1 returned SARS PLP yeast inactive, Shiga inhibitor inactive, Cycloheximide cs inactive and NS1 function inh inactive.
Screening CCOc1ccc(OCc2ccc(C(=O)NN=Cc3ccc[nH]3)cc2)cc1 returned SARS PLP yeast inactive.
Screening O=C(Cc1ccc(Br)cc1)OCC(=O)N1CCOCC1 returned SARS PLP yeast inactive.
`Cc1ccc(F)cc1-c1ccc(C(=O)N=C(N)N)o1` gave Shiga inhibitor 60 and Cycloheximide cs 32.
Screening O=C(Nc1ccc2c(c1)OCO2)c1ccc(Cl)c(S(=O)(=O)N2CCOCC2)c1 returned SARS PLP yeast inactive, Shiga inhibitor 39, Cycloheximide cs 16 and NS1 function inh inactive.
CC(=O)c1ccc(-n2c(CCC(=O)O)ccc2-c2ccccc2)cc1 was read as SARS PLP yeast inactive, Shiga inhibitor inactive, Cycloheximide cs inactive and NS1 function inh inactive.
Screening COC(=O)c1ccc(CSc2nnc(NC(=O)C3CC(=O)N(c4ccc5c(c4)OCCO5)C3)s2)cc1 (centres undefined) returned SARS PLP yeast inactive, Shiga inhibitor inactive, Cycloheximide cs 19.9 and NS1 function inh inactive.
`O=C(Nc1ccc(N2CCOCC2)cc1N1CCOCC1)c1ccc(F)cc1` gave SARS PLP yeast inactive.
For CCCOC(=O)c1ccc(Cl)c(NC(=O)c2cccnc2)c1 the results were SARS PLP yeast inactive, Shiga inhibitor inactive, Cycloheximide cs inactive and NS1 function inh inactive.
CC(=O)c1ccc(NC(=O)C(C)Sc2ccccn2)cc1 (centres undefined) was read as SARS PLP yeast inactive, Shiga inhibitor 77.5, Cycloheximide cs 34.4 and NS1 function inh inactive.
Screening Cc1cc(C)n(CC(=O)NC2CCCc3c2cnn3-c2ccc(C)c(C)c2)n1 (centres undefined) returned SARS PLP yeast inactive, Shiga inhibitor 54, Cycloheximide cs 38 and NS1 function inh inactive.
For CCc1ccc2oc(-c3cc(N)ccc3O)nc2c1 the results were SARS PLP yeast inactive, Shiga inhibitor inactive, Cycloheximide cs 18.5 and NS1 function inh inconclusive.
COc1ccc(-c2csc(Nc3cc(C)ccn3)n2)cc1OC was read as SARS PLP yeast inactive, Shiga inhibitor 63.2, Cycloheximide cs 51.1 and NS1 function inh inactive.
COc1ccccc1CC(=O)NCc1ccc2c(c1)OCO2 was read as SARS PLP yeast inactive, Shiga inhibitor 29.2, Cycloheximide cs 15.6 and NS1 function inh inactive.
`CN(Cc1ccco1)S(=O)(=O)c1nnc(NC(=O)c2cccc(Cl)c2)s1` gave SARS PLP yeast inactive, Shiga inhibitor 63.8, Cycloheximide cs 35.5 and NS1 function inh inactive.
CC(=O)c1ccc(NC(=O)Nc2ccncc2)cc1 was read as SARS PLP yeast inactive, Shiga inhibitor 57.1, Cycloheximide cs 28.1 and NS1 function inh inactive.
COc1ccc(C2=NOC(Cn3nc(-c4ccccc4)cc3C(=O)NCc3ccccc3OC)C2)cc1 (centres undefined) was read as SARS PLP yeast inactive.
For Cc1cnc(NC(=O)/C=C/c2ccc(Br)o2)s1 the results were SARS PLP yeast inactive, Shiga inhibitor 81, Cycloheximide cs 16 and NS1 function inh inactive.
Screening COc1ccccc1-c1cc2ccccc2[nH]1 returned SARS PLP yeast inactive, Shiga inhibitor 69, Cycloheximide cs 38 and NS1 function inh inactive.
`O=C(Nc1cccnc1)c1cc(Br)c(Br)s1` gave SARS PLP yeast inactive.
O=C(N/N=C/c1ccc(-c2ccccc2[N+](=O)[O-])o1)c1cccnc1 was read as SARS PLP yeast inactive, Shiga inhibitor inactive, Cycloheximide cs 16 and NS1 function inh inactive.
COc1ccc(NC(=S)NC(=O)c2ccccc2Cl)cc1 was read as SARS PLP yeast inactive, Shiga inhibitor 96 and Cycloheximide cs 38.
Cc1cccc(/C=N/N2CCN(c3ccccc3)CC2)c1 was read as SARS PLP yeast inactive, Shiga inhibitor 73, Cycloheximide cs 42 and NS1 function inh inactive.
For COC(=O)c1sccc1NC(=O)Nc1ccc(C(C)=O)cc1 the results were SARS PLP yeast inactive, Shiga inhibitor 53, Cycloheximide cs 45 and NS1 function inh inactive.
Screening COc1ccc(-c2c(-c3ccccc3OC)oc3ccccc23)cn1 returned SARS PLP yeast inactive.
Screening Nc1nc(C(=O)O)c(N=Nc2ccccc2)c(=O)[nH]1 returned NS1 function inh inactive.
`CCOC(=O)CC1(NC(=O)C2CCC(=O)N(CCc3ccc(OC)cc3)C2)CCCCC1` (centres undefined) gave SARS PLP yeast inconclusive, Shiga inhibitor inactive, Cycloheximide cs 28.5 and NS1 function inh inactive.
`O=C(NCCc1ccccn1)c1ccc(OC2CCN(CCc3ccccc3)CC2)cc1` gave SARS PLP yeast inactive, Shiga inhibitor 65, Cycloheximide cs 42 and NS1 function inh inactive.
Screening Cc1nc(-c2ccc(C(=O)Nc3ccccc3F)cc2)cs1 returned SARS PLP yeast inactive, Shiga inhibitor inactive and Cycloheximide cs inactive.
`COc1ccc(Nc2nc(C)cc(C)n2)cc1Cl` gave SARS PLP yeast inactive, Shiga inhibitor inactive, Cycloheximide cs 26 and NS1 function inh inactive.
Screening COc1ccc(-c2nc(CSCC(=O)NC3CCCc4ccccc43)c(C)o2)cc1 (centres undefined) returned SARS PLP yeast inactive, Shiga inhibitor inactive, Cycloheximide cs inactive and NS1 function inh inactive.
Screening O=C(N/N=C1/CCCc2ccccc21)c1cc([N+](=O)[O-])cc([N+](=O)[O-])c1 returned SARS PLP yeast inactive, Shiga inhibitor inactive and Cycloheximide cs inactive.
For CCN1CCN(Cc2c(O)ccc3c2O/C(=C\c2ccccc2)C3=O)CC1 the results were SARS PLP yeast inactive, Shiga inhibitor inactive, Cycloheximide cs inactive and NS1 function inh inactive.
`Cn1c(CNC(=O)C(Cc2ccccc2)NC(=O)c2ccccc2)cc(=O)n(C)c1=O` (centres undefined) gave SARS PLP yeast inactive, Shiga inhibitor inactive, Cycloheximide cs inactive and NS1 function inh inactive.
Cc1cccc2nc(=S)n(C(=O)c3ccco3)n12 was read as SARS PLP yeast inactive, Shiga inhibitor 197.5, Cycloheximide cs 61.7 and NS1 function inh inactive.
Screening O=C(Nc1cccnc1)Nc1ccccc1Cl returned SARS PLP yeast inactive, Shiga inhibitor inactive, Cycloheximide cs 26 and NS1 function inh inactive.
CCC(C)n1c(/C=C/c2ccccc2)nc2ccccc21 (centres undefined) was read as SARS PLP yeast inactive, Shiga inhibitor inactive, Cycloheximide cs 25 and NS1 function inh inactive.
